Assay results published in paper PMC4552634, “A New Set of Chemical Starting Points with Plasmodium falciparum Transmission-Blocking Potential for Antimalarial Drug Discovery” (PLoS ONE, 2015).
The whole screen tested about 13,000 compounds, of which about 3,200 (25%) showed an effect of 50% or more. This is one part of the list.

System: P. falciparum stage V gametocytes
Design: BacTiter-Glo ATP luminescence viability of purified stage V gametocytes in 384-well plates, per cent inhibition versus DMSO
Details: 48 h, 5 µM; inhibitor

SMILES | % Inhibition
Cc1[nH]c(C)c(-c2ccc(-c3ccc(Cl)cc3)nc2)c(=O)c1Cl [TCMDC-136301] | 72.82%
COc1cc2nc(NCc3nc4ccccc4[nH]3)nc(N)c2cc1OC.Cl [TCMDC-131892] | 36.75%
COc1cc2c(Nc3ccc(NC(=O)c4ccccc4)cc3)ncnc2cc1OCCCN1CCOCC1 [TCMDC-125873] | -52.63%
CCc1cc(NCc2ccncc2)nc(Nc2ccc(F)cc2)n1 [TCMDC-134015] | 15.5%
COc1cccc(C2CCN(CCN3CCC(NC(=O)c4ccc(-c5ccc(Cl)cc5)cc4)CC3)CC2)c1 [TCMDC-138833] | -13.87%
COc1nc(NCC(C)C)nc(Oc2ccc(=O)n(Cc3ccccc3)n2)n1 [TCMDC-124913] | 48.86%
c1ccc(C(c2ccccc2)N2CCC(NCc3ccc(OCCCN4CCCCC4)cc3)CC2)cc1 [TCMDC-141783] | 82.14%
COc1ccc2c(ccc3c2ncc2c(=O)n(-c4ccccc4)[nH]c23)c1 [TCMDC-142015] | 8.903%
Nc1nc(N)c2c3c(cnc2n1)CCCC3 [TCMDC-137925] | 38.2%
COc1ccccc1NC(=O)Nc1cccc(-c2ccc(-c3nc4cccc(C)c4[nH]3)s2)c1 [TCMDC-133200] | 0.164%
COc1ccc(CNC(=O)NC2CCN(c3ccnc(Nc4cc(OC)c(OC)c(OC)c4)n3)C2)cc1 (stereo not drawn) [TCMDC-133619] | -40.46%
Cc1ccc(C2(C)CN(CCCOc3cccc(-c4ccc(C(=O)NC(C)C)cc4)c3)CCO2)cc1 (stereo not shown) [TCMDC-134386] | 27.16%
COc1ccc(Nc2nccc(-c3c(-c4cccc(NC(=O)c5c(F)cccc5F)c4)nn4ccccc34)n2)cc1Cl [TCMDC-135970] | -50.42%
COc1cc(Nc2nccc(N3CCC(NC(=O)Nc4cccc(C(C)=O)c4)C3)n2)cc(OC)c1OC (stereo not drawn) [TCMDC-133621] | -9.129%
Nc1c2c(nc3ccc(NC(=O)CCCCCCc4ccccc4)cc13)CCCC2 [TCMDC-139056] | 74.85%
COc1ccc(C(c2ccc(N(C)C)cc2)c2ccc(N(C)C)cc2)cc1 [TCMDC-125652] | 48.26%
Cn1nc(C(F)(F)F)c(-c2ccc(F)cc2)c1NC(=O)Nc1ccc(F)cc1F [TCMDC-123774] | 47.06%
Cc1ccc(NC(=O)Nc2ccc(Br)cc2)cc1OCCN(C)C [TCMDC-140087] | -42.58%
O=C(NCc1cccc2ccccc12)C(c1cc2ccccc2o1)N1CCN(C(c2ccccc2)c2ccccc2)CC1 (stereo not shown) [TCMDC-141007] | 25.05%
CCc1c(C)nc(-n2nc(C)cc2NC(=O)C(CC)c2ccccc2)[nH]c1=O (stereo not shown) [TCMDC-124935] | 27.05%
COc1ccc(NC(=O)[C@H](CC(C)C)Nc2cc(C)nc(NCC3CCCCC3)n2)cc1 [TCMDC-134917] | -43.94%
COCCn1c(-c2cccc(Cl)c2)nn(-c2ccc([N+](=O)[O-])cc2C#N)c1=S [TCMDC-134719] | 95.24%

SMILES | % Inhibition
CN(CCN)Cc1cccc(-c2ccc(-c3nc4cc(C(F)(F)F)ccc4[nH]3)s2)c1.O=C(O)C(F)(F)F [TCMDC-132820] | 44.42%
Cc1cc2c3c(N)nc(N)nc3ccc2n1C [TCMDC-137957] | 115.7%
CC(C)Cn1cc2c(ccc3nc(N)nc(N)c32)n1 [TCMDC-137969] | -46.77%
N#Cc1cccc(NC(=O)NC2CCN(CCCCCNC(=O)/C=C/c3ccc(Cl)c(Cl)c3)CC2)c1 [TCMDC-135706] | -58.78%
FC(F)(F)c1ccc2[nH]c(-c3ccc(-c4cccc(CN5CCC(CCN6CCCCC6)CC5)c4)cc3)nc2c1 [TCMDC-133941] | 100.4%
CC(C)(C)OC(=O)NCc1ccc(Nc2nnc(-c3cccc(OCC(=O)NCc4cc(C(F)(F)F)cc(C(F)(F)F)c4)c3)o2)cc1 [TCMDC-134993] | 101.9%
c1ccc(OCCCCN2CCCCC2)cc1 [TCMDC-124256] | 16.85%
COc1ccc(-c2cccc(NC(=O)c3cccc(C#N)c3)c2)cc1CN1CCN(C)CC1 [TCMDC-132624] | 71.95%
COc1cccc(Nc2nccc(NCC(O)c3ccc(C(F)(F)F)cc3)n2)c1 (stereo not drawn) [TCMDC-136594] | -17.97%
Cc1cc(NC(=O)Nc2cccc(Cl)c2Cl)c2ccccc2n1 [TCMDC-138971] | 10.53%
CN1CCN(CC(=O)Nc2ccc(-c3ccc(-c4nc5cc(C(F)(F)F)ccc5[nH]4)s3)cc2)CC1 [TCMDC-136976] | 14.59%
O=C(NCCc1ccccc1)N(Cc1ccc(-c2cccc(CN3CCNCC3)c2)cc1)C1CCN(Cc2ccccc2)CC1 [TCMDC-139635] | 105.4%
Cc1[nH]c(C)c(-c2ccc(Oc3ccc(Cl)cc3)cc2)c(=O)c1Cl [TCMDC-137418] | 32.25%
CC(=O)Nc1ccc(CN(Cc2ccc(C)cc2)Cc2cccc(Oc3ccccc3)c2)cc1 [TCMDC-140147] | 4.246%
CC(=O)Nc1ccc(OCCN(CC(C)C)c2ccc(C(F)(F)F)c(C#N)c2)c(Cl)c1 [TCMDC-132793] | 18.14%
CN(C(=O)/C=C/c1ccccc1F)C1CCN(CCCCCNC(=O)/C=C/c2ccc(Cl)c(Cl)c2)CC1 [TCMDC-139992] | 46.22%
Cc1cccc2nc(-c3ccc(-c4cccc(CN5CCC(N)C5)c4)s3)[nH]c12.O=C(O)C(F)(F)F (stereo not shown) [TCMDC-133873] | 89.08%
O=C(C=Cc1ccc(-c2nc3ccccc3[nH]2)cc1)NC1CCN(Cc2ccccc2)CC1 [TCMDC-140400] | -89.03%
S=C(NCCN1CCOCC1)Nc1ccccc1 [TCMDC-123845] | -18.32%
CC(C)CCNC(=O)C1Cc2c([nH]c3ccc(Br)cc23)C2(CCN(CCc3ccccc3)CC2)N1 (stereo not shown) [TCMDC-141179] | 47.91%
Cn1ncc2c3c(CCN4CCC(NCc5cc6c(cn5)OCCO6)CC4)c(Cl)cnc3ccc21 [TCMDC-136008] | 9.388%
